Measurements as given in PubChem BioAssay (Tox21).
Results filed as inconclusive are left out. The source made the active and inactive calls. Unless noted, calls come from the whole dose curve; as a rule, active = well fitted curve in the direction sought with a large enough effect in the repeat runs; inconclusive = weak or mixed curves; inactive = no such curve, though single readings can be large; an effect the other way counts as inactive or inconclusive.

Key:
[1] = A CellTox Green Cytotoxicity Assay to monitor cytotoxicity in HepG2 cells - 16 hour (AID 1224876); note: nearly all actives have a fitted effect of over 45% in size
Summary of the method: (§1)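 HepG2 cells, 600/well, preincubated 5 h with CellTox Green dye, then exposed to Tox21 compounds in DMSO at 37 C for up to 40 h. Dead-cell DNA fluorescence read at the indicated time point.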

[2] = qHTS RealTime-Glo MT Cell Viability Assay in HepG2 cells - 32 hour (AID 1224877); note: nearly all actives have a fitted effect of over 55% in size
Summary of the method: (§2)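 HepG2 suspension premixed with RealTime-Glo reagents is plated at 600 cells per well and left 5 h at 37 C/5% CO2. Compounds in DMSO then go in, and bioluminescence reflecting viable cell number is recorded over 40 h.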

[3] = A CellTox Green Cytotoxicity Assay to monitor cytotoxicity in HepG2 cells - 24 hour (AID 1224878); note: nearly all actives have a fitted effect of over 45% in size
Summary of the method: as §1

[4] = A CellTox Green Cytotoxicity Assay to monitor cytotoxicity in HepG2 cells - 40 hour (AID 1224879); note: nearly all actives have a fitted effect of over 40% in size
Summary of the method: as §1

[5] = qHTS RealTime-Glo MT Cell Viability Assay in HEK293 cells - 0 hour (AID 1224880); note: nearly all actives have a fitted effect of over 45% in size; note: potency is the fitted concentration of half-maximal effect
Summary of the method: (§3)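 600 cells/well were plated with the nonlytic NanoLuc/prosubstrate reagent, pre-incubated 5 h, then given 23 nL of compound in DMSO. Incubation at 37 C for 40 h, with luminescence from viable-cell-reduced substrate read repeatedly from 0 h.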

[6] = A CellTox Green Cytotoxicity Assay to monitor cytotoxicity in HEK293 cells - 32 hour (AID 1224881); note: nearly all actives have a fitted effect of over 40% in size
Summary of the method: (§4)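 HEK293 cells, 600/well, were preincubated 5 hours and then exposed to compounds at 37 C for up to 40 hours. A cell-impermeant cyanine dye staining dead-cell DNA was read by fluorescence at 0, 8, 16, 24, 32 and 40 h time points.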

[7] = A CellTox Green Cytotoxicity Assay to monitor cytotoxicity in HepG2 cells - 0 hour (AID 1224882); note: nearly all actives have a fitted effect of over 35% in size
Summary of the method: as §1

[8] = A CellTox Green Cytotoxicity Assay to monitor cytotoxicity in HepG2 cells - 32 hour (AID 1224883); note: nearly all actives have a fitted effect of over 50% in size
Summary of the method: as §1

[9] = A CellTox Green Cytotoxicity Assay to monitor cytotoxicity in HEK293 cells - 8 hour (AID 1224884); note: nearly all actives have a fitted effect of over 35% in size
Summary of the method: as §4

[10] = qHTS RealTime-Glo MT Cell Viability Assay in HepG2 cells - 16 hour (AID 1224885); note: nearly all actives have a fitted effect of over 50% in size
Summary of the method: as §2

[11] = qHTS RealTime-Glo MT Cell Viability Assay in HEK293 cells - 24 hour (AID 1224886); note: top concentration of the series differs between compounds; nearly all actives have a fitted effect of over 50% in size
Summary of the method: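 Reads taken at 0, 8, 16, 24, 32 and 40 h from the same wells. HEK293 cells (600/well) carried RealTime-Glo reagents from seeding, with compound added after a 5 h settle at 37 C.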

[12] = qHTS RealTime-Glo MT Cell Viability Assay in HEK293 cells - 8 hour (AID 1224887); note: top concentration of the series differs between compounds; nearly all actives have a fitted effect of over 50% in size
Summary of the method: as §3

[13] = A CellTox Green Cytotoxicity Assay to monitor cytotoxicity in HEK293 cells - 16 hour (AID 1224888); note: nearly all actives have a fitted effect of over 35% in size
Summary of the method: as §4

[14] = A CellTox Green Cytotoxicity Assay to monitor cytotoxicity in HepG2 cells - 8 hour (AID 1224890); note: nearly all actives have a fitted effect of over 45% in size
Summary of the method: as §1

[15] = qHTS assay to identify small molecule antagonists of the estrogen receptor alpha (ER-alpha) signaling pathway using the BG1 cell line in the presence of 0.1 nM 17-beta-estradiol - cell viability counter screen (AID 1259241); note: nearly all actives have a fitted effect of over 40% in size
Summary of the method: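 Cytotoxicity counter-screen: live-cell protease activity measured by fluorescence (30 min reagent step) in the same wells. Cells were VM7Luc4E2 with endogenous ER-alpha and ERE-driven luciferase, treated 22 hr at 37C alongside 0.1 nM 17beta-estradiol final.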

[16] = qHTS assay to identify small molecule antagonists of the androgen receptor (AR) signaling pathway using the MDA cell line in the presence of 0.5 nM R1881 - cell viability counter screen (AID 1259242); note: nearly all actives have a fitted effect of over 45% in size
Summary of the method: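 MDA-kb2 cells (MMTV-luciferase, AR/GR responsive) were treated with compounds plus 0.5 nM R1881 (final) for 16 hr at 37C, 0% CO2. Viability was then read in the same wells as live-cell protease fluorescence (CellTiter-Fluor, 30 min).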

[17] = target: Estrogen receptor (Homo sapiens) (UniProt P03372); experiment: qHTS assay to identify small molecule antagonists of the estrogen receptor alpha (ER-alpha) signaling pathway using the BG1 cell line in the presence of 0.1 nM 17-beta-estradiol (AID 1259244); note: nearly all actives have a fitted effect of over 50% in size
Summary of the method: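 VM7Luc4E2 cells (endogenous full-length ER-alpha, 4×ERE-luciferase), kept 5 days in phenol red-free, charcoal-stripped FBS medium; 4,000 cells/well. Compounds added with 0.1 nM (final) 17beta-estradiol, 22 hr at 37C; luminescence read with ONE-Glo after 30 min.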

[18] = qHTS RealTime-Glo MT Cell Viability Assay in HepG2 cells - 0 hour (AID 1224889); note: nearly all actives have a fitted effect of over 50% in size; note: potency is the fitted concentration of half-maximal effect
Summary of the method: as §2

[19] = qHTS assay to identify small molecule phospholipidosis (PLD) inducers (AID 1259344; active = well fitted curve in the direction sought with a large enough effect; an effect the other way counts as inactive or inconclusive)
Summary of the method: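 Phospholipidosis is scored by imaging LipidTOX-stained pits in HepG2 cells exposed to compound for 24 h at 37 C; pit counts and integrated intensities per well and per cell serve as outputs.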
% is set by controls: 0 for no effect and ±100 for the full control effect.

Estrogen receptor (Homo sapiens), sequence (P03372 whole entry, looked up): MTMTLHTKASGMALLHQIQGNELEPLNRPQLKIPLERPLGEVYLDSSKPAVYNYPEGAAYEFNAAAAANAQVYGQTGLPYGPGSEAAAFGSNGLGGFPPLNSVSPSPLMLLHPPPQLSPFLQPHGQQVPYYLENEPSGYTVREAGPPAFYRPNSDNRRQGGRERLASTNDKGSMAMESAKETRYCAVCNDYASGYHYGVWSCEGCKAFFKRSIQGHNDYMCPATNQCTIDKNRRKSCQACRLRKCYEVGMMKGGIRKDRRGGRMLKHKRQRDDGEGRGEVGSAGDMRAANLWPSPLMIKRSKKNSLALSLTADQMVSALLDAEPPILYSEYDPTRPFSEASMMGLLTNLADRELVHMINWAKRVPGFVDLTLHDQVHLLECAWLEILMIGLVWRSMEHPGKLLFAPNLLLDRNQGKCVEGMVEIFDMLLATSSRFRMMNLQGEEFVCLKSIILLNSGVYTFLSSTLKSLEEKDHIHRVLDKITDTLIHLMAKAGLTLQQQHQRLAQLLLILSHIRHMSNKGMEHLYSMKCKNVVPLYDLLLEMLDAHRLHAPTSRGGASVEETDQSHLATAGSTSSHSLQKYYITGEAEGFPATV

OC1OCCOC1O (configuration not stated)
inactive: Potency [1] | outcome [2] | Potency [3] | Potency [4] | Potency [5] | Potency [6] | Potency [7] | Potency [8] | Potency [9] | outcome [10] | Potency [11] | Potency [12] | Potency [13] | Potency [14] | outcome [15] | outcome [16] | outcome [17]

CC(C)OC(=O)OCOP(=O)(CO[C@H](C)Cn1cnc2c(N)ncnc21)OCOC(=O)OC(C)C
inactive: Potency [1] | outcome [2] | Potency [3] | Potency [4] | Potency [5] | Potency [6] | Potency [7] | Potency [8] | Potency [9] | outcome [10] | Potency [11] | Potency [12] | Potency [13] | Potency [18] | Potency [14] | outcome [15] | outcome [16] | outcome [17] | outcome [19]

Cc1cc(-c2ccccc2)nnc1NCCN1CCOCC1
inactive: Potency [1] | outcome [2] | Potency [3] | Potency [4] | Potency [5] | Potency [6] | Potency [7] | Potency [8] | Potency [9] | outcome [10] | Potency [12] | Potency [13] | Potency [18] | Potency [14] | outcome [15] | outcome [16] | outcome [17]

OCC(O)CN1CCN(c2ccccc2)CC1 (configuration not stated)
inactive: Potency [1] | outcome [2] | Potency [3] | Potency [4] | Potency [5] | Potency [6] | Potency [7] | Potency [8] | Potency [9] | outcome [10] | Potency [11] | Potency [12] | Potency [13] | Potency [18] | Potency [14] | outcome [15] | outcome [16] | outcome [19]

Cc1c(N)cccc1Cl
inactive: Potency [1] | outcome [2] | Potency [3] | Potency [4] | Potency [5] | Potency [6] | Potency [7] | Potency [8] | Potency [9] | outcome [10] | Potency [11] | Potency [12] | Potency [13] | Potency [18] | Potency [14] | outcome [15] | outcome [16] | outcome [17]

CC(=O)C1C(=O)C=C(C)OC1=O (configuration not stated)
inactive: Potency [1] | outcome [2] | Potency [3] | Potency [4] | Potency [5] | Potency [6] | Potency [7] | Potency [8] | Potency [9] | outcome [10] | Potency [11] | Potency [12] | Potency [13] | Potency [18] | Potency [14] | outcome [15] | outcome [16] | outcome [17]

C/C(=C1\CCOC(=O)S1)N(C=O)Cc1cnc(C)nc1N
inactive: Potency [1] | outcome [2] | Potency [3] | Potency [4] | Potency [5] | Potency [6] | Potency [7] | Potency [8] | Potency [9] | outcome [10] | Potency [11] | Potency [12] | Potency [13] | Potency [18] | Potency [14] | outcome [15] | outcome [16] | outcome [17]

CC1=C(C(=O)O)N2C(=O)[C@@H](NC(=O)[C@H](N)c3ccccc3)[C@H]2SC1
inactive: Potency [1] | outcome [2] | Potency [3] | Potency [4] | Potency [5] | Potency [6] | Potency [7] | Potency [8] | Potency [9] | outcome [10] | Potency [11] | Potency [12] | Potency [13] | Potency [18] | Potency [14] | outcome [15] | outcome [16] | outcome [17] | outcome [19]

COC(=O)c1ccccc1C(=O)O
inactive: Potency [1] | outcome [2] | Potency [3] | Potency [4] | Potency [5] | Potency [6] | Potency [7] | Potency [8] | outcome [10] | Potency [12] | Potency [13] | Potency [18] | Potency [14] | outcome [15] | outcome [16] | outcome [17]

C=CC/C=C/C
inactive: Potency [1] | outcome [2] | Potency [3] | Potency [4] | Potency [5] | Potency [6] | Potency [7] | Potency [8] | outcome [10] | Potency [12] | Potency [13] | Potency [18] | Potency [14] | outcome [15] | outcome [16] | outcome [17]

O=C(O)CNC(=O)CNC(=O)CNC(=O)CSC(=O)c1ccccc1
inactive: Potency [1] | outcome [2] | Potency [3] | Potency [4] | Potency [5] | Potency [6] | Potency [7] | Potency [8] | Potency [9] | outcome [10] | Potency [13] | Potency [14] | outcome [15] | outcome [16] | outcome [17] | PLD induction [19] 1.13% [at 7.66 µM]

C/C(CC(C)C)=N\O
inactive: Potency [1] | outcome [2] | Potency [3] | Potency [4] | Potency [5] | Potency [6] | Potency [7] | Potency [8] | outcome [10] | Potency [11] | Potency [12] | Potency [13] | Potency [18] | Potency [14] | outcome [15] | outcome [16] | outcome [17]

C[C@]12CCC(=O)C=C1CC[C@H]1[C@@H]3CC[C@](O)(C(=O)CO)[C@@]3(C)C[C@H](O)[C@@]12F
inactive: Potency [1] | outcome [2] | Potency [3] | Potency [4] | Potency [6] | Potency [7] | Potency [8] | Potency [9] | outcome [10] | Potency [12] | Potency [13] | Potency [14] | outcome [15] | outcome [16] | outcome [17] | outcome [19]
active: Potency [5] 9.52 µM | Potency [18] 2.13 µM

CCC(C)OC(C)CC (configuration not stated)
inactive: Potency [1] | outcome [2] | Potency [3] | Potency [4] | Potency [5] | Potency [6] | Potency [7] | Potency [8] | Potency [9] | outcome [10] | Potency [12] | Potency [13] | Potency [18] | Potency [14] | outcome [15] | outcome [16] | outcome [17]

CC1=C(C(=O)O)N2C(=O)[C@@H](NC(=O)[C@H](N)C3=CCC=CC3)[C@H]2SC1
inactive: Potency [1] | outcome [2] | Potency [3] | Potency [4] | Potency [5] | Potency [6] | Potency [7] | Potency [8] | outcome [10] | Potency [11] | Potency [12] | Potency [13] | Potency [18] | Potency [14] | outcome [15] | outcome [16] | outcome [17] | PLD induction [19] 0.229% [at 7.66 µM]
